# Assay results from PubChem BioAssay AID929 (National Center for Advancing Translational Sciences (NCATS), 2007).
# The other results are listed elsewhere or left out. Results filed as inconclusive are left out. Active and inactive are the calls of the source. The call rests on the fitted dose curve; in most records, active means well fitted inhibition curve with a large enough effect in the main read-out, with a control signal flat; inconclusive means small, poorly fitted or top-dose-only effect, or a change in a side signal; inactive means no such curve, though single readings can be large or run the other way.
# Biological target: Caspase-1 (Homo sapiens) (UniProt P29466)
# Sequence (P29466 120-297 limits assumed): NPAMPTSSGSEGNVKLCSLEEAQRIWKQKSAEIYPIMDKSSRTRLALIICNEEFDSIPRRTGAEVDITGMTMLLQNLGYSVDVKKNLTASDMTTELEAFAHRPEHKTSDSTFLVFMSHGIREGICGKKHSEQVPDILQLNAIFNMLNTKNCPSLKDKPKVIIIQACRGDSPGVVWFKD
# Sequence (P29466 317-404 limits assumed): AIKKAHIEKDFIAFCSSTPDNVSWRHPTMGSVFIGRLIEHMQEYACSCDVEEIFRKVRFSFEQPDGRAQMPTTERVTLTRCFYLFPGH
# Assay: Concentration-Response Counterscreen for Redox Active Inhibitors of Caspase-1: Cysteine
# Conditions: recombinant caspase-1, fluorogenic substrate, cysteine buffer; series mostly up to 57.5 µM
# Description: NIH Molecular Libraries Screening Centers Network [MLSCN]
# NIH Chemical Genomics Center [NCGC]
# PI Name: Dr. James Wells,
# Dr. Enrique Perez-Paya, Dr.Janice Williams, Dr. Dennis Wolan, a person
# The caspases (Cysteine Aspartyl Protease) comprise a related family of 14 dimeric proteases that are critical mediators of apoptosis (programmed cell death) and inflammation. The caspases represent an important class of drug targets for stroke, ischemia, cancer and inflammatory diseases. […] One goal of this project was to identify compounds that act as allosteric inhibitors via stabilizing the procaspase form of the enzyme. […]
# The biochemical assay was configured using purified caspase 1 at a high enzyme concentration to promote formation of the homodimers and thus facilitate the identification of allosteric inhibitors. […] After initiation of the assay with substrate the plates were rapidly read using an automated robotic system (Kalypsys, Inc.) to maintain consistent timing. […] Product formation was also measured after 1 hour. […]
# Caspase 1 was prepared in buffer (50 mM HEPES pH 7.5, 50 mM KCl, 200 mM NaCl, 10 mM Cys (Aldrich cat# 861677), 0.1% CHAPS) at a concentration of 66.6 nM and 3 uL was dispensed to all wells using black solid Kalypsys 1536-well plates. […] The plates were then exposed using 405 nm excitation/520 nm emission filters for 4 sec and read at 20 sec intervals for 3 min. […]
row,Structure (SMILES),outcome
1,Cc1nc2c(C(=O)NCc3ccc4c(c3)OCO4)c[nH]n2c(=O)c1Cc1ccccc1F,inactive
